From the supplement of paper PMC11732987, “Enantioselective OTUD7B fragment discovery through chemoproteomics screening and high-throughput optimisation” (Communications Chemistry, 2025)

Tests used:
Assay in all cases: log2 ratio of Biotin-Ahx-Ub-VS probe labelling (fragment/DMSO); higher = less target engagement (more negative = stronger competition), active = hit call of the paper (q ≤ 0.05, log2 ratio ≤ -1)
Details in all cases: compound concentration: 200 uM; treatment time: 3 h
USP34 = USP34 (UniProt Q70CQ2)
Sequence of USP34 (Q70CQ2 whole entry, the tested form may be a part): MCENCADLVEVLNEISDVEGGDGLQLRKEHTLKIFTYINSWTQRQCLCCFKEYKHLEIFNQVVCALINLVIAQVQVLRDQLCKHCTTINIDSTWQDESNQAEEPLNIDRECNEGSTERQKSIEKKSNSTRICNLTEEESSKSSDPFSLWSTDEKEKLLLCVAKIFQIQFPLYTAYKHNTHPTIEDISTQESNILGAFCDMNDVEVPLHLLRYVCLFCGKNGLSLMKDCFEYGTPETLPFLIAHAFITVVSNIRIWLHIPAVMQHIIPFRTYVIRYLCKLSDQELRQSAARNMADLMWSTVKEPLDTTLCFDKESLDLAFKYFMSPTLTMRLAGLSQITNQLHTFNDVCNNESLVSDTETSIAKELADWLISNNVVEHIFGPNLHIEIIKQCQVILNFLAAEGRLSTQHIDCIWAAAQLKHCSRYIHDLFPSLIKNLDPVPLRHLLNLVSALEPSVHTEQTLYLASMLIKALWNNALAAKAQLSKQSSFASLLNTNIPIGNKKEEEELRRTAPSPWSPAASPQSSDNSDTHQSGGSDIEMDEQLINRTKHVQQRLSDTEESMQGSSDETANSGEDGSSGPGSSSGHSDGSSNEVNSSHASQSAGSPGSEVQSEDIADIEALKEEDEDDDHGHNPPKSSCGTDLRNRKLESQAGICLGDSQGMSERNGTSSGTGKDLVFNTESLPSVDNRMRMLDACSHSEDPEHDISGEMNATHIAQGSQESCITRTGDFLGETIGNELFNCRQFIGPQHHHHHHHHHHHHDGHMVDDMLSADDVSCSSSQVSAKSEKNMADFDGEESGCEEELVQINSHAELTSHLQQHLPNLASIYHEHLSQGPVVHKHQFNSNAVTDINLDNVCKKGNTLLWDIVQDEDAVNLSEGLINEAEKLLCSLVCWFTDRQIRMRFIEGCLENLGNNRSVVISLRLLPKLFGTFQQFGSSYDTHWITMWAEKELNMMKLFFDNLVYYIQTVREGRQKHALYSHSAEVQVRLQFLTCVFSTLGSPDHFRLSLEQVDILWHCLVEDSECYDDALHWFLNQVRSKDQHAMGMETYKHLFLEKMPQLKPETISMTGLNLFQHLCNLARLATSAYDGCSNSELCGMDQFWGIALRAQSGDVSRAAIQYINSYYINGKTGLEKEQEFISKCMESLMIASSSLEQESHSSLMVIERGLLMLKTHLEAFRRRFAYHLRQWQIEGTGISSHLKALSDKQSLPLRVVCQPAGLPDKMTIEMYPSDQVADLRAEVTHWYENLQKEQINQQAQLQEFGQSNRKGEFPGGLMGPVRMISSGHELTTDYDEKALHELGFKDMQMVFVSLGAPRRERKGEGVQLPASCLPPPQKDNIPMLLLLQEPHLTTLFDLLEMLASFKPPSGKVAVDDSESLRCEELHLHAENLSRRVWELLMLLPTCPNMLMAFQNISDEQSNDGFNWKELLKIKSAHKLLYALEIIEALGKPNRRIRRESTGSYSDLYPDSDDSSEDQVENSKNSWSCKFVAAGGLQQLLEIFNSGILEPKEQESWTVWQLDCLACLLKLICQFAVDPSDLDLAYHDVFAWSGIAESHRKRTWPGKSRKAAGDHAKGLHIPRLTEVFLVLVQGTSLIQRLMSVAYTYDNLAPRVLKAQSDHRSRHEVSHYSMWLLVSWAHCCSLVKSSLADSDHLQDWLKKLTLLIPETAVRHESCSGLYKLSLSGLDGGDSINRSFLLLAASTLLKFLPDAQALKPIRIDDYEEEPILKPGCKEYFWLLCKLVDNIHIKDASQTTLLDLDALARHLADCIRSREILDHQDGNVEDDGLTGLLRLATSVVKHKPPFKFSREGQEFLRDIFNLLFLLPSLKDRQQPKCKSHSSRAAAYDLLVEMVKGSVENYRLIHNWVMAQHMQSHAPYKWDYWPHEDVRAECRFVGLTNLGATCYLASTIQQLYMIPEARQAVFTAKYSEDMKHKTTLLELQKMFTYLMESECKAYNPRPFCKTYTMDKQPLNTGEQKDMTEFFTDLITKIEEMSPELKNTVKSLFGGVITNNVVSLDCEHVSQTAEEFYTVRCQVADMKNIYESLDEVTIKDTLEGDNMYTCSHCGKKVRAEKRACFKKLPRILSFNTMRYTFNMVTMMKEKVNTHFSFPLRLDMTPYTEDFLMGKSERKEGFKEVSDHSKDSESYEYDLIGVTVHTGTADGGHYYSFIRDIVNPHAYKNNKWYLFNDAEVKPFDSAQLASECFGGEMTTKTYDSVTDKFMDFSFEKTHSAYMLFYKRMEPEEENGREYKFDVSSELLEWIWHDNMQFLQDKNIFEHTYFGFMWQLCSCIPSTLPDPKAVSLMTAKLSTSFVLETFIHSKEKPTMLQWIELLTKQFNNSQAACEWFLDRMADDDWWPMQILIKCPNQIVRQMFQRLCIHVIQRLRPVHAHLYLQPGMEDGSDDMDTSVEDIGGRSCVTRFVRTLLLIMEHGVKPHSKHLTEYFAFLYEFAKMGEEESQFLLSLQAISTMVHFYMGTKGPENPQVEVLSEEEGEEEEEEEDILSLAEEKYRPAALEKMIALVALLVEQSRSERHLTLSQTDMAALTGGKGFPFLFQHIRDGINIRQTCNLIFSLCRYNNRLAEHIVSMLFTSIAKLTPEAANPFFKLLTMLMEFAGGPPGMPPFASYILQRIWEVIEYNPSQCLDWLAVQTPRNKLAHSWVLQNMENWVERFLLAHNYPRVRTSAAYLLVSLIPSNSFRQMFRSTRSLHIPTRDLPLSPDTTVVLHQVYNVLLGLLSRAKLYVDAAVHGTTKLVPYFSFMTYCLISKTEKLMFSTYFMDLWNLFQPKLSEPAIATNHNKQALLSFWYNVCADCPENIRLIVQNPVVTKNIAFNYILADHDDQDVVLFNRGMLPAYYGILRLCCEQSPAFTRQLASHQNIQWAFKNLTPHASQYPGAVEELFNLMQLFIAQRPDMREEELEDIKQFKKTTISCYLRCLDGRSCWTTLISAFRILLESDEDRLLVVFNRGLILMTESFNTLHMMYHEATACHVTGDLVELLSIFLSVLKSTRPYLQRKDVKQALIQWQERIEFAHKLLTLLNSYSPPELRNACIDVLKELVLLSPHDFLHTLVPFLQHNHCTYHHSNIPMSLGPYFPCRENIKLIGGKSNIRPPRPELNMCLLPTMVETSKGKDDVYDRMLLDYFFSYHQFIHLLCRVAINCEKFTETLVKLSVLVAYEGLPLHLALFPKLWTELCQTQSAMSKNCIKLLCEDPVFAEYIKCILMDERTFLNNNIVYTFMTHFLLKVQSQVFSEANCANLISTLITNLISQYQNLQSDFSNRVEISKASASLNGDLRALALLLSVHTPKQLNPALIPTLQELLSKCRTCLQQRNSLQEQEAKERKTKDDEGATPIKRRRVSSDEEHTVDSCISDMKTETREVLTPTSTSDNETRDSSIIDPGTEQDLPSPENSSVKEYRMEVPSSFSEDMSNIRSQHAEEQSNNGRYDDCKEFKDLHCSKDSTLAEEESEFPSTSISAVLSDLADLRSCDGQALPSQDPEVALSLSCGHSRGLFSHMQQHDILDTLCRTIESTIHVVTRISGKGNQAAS
In short: (§1)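 Average log2 ratios of fragment over vehicle were obtained by unpaired t-test from global-median-normalised Spectronaut label-free quantities. Proteins with ≥2 unique peptides were included. HEK293T lysate (495 µg per sample) was treated in triplicate with fragment at 200 µM or vehicle for 3 h, then with Biotin-Ahx-Ub-VS at 0.5 µM final for 1 h, and labelled DUBs were NeutrAvidin-enriched and run by diaPASEF LC-MS/MS.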

USP36 = biological target: T1, USP36 (UniProt Q9P275)
T1 sequence (whole entry): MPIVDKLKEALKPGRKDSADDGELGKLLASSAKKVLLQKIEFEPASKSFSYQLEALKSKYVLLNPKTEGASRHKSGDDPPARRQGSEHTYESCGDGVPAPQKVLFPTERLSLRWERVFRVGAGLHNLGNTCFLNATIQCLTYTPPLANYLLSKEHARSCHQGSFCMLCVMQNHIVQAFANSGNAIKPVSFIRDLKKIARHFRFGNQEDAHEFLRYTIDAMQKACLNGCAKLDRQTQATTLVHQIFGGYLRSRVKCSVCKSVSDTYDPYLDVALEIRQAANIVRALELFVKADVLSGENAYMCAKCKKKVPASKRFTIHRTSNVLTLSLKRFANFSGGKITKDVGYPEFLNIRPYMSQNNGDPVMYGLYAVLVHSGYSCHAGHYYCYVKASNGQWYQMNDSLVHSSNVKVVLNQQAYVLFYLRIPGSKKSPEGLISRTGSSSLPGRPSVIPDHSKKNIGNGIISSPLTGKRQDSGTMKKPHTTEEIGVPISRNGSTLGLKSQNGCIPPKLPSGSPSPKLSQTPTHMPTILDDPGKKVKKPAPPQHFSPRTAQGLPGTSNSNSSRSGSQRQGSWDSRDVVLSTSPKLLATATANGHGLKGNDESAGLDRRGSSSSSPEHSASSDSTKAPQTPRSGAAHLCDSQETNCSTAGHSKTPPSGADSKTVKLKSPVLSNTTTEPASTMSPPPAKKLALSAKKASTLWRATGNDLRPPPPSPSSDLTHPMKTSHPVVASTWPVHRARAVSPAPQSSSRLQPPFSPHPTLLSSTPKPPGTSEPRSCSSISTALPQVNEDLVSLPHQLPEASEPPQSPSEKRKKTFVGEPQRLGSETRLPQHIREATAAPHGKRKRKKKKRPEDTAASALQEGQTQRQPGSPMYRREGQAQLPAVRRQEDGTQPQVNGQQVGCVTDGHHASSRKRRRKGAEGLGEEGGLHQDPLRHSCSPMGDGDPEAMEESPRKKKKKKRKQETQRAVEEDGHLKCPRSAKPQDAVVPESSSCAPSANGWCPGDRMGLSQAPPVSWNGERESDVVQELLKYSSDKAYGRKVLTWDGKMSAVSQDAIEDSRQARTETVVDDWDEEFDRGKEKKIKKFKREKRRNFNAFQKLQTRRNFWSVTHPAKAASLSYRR
In short: as §1

USP38 = biological target: T2, USP38 (UniProt Q8NB14)
T2 sequence (whole entry): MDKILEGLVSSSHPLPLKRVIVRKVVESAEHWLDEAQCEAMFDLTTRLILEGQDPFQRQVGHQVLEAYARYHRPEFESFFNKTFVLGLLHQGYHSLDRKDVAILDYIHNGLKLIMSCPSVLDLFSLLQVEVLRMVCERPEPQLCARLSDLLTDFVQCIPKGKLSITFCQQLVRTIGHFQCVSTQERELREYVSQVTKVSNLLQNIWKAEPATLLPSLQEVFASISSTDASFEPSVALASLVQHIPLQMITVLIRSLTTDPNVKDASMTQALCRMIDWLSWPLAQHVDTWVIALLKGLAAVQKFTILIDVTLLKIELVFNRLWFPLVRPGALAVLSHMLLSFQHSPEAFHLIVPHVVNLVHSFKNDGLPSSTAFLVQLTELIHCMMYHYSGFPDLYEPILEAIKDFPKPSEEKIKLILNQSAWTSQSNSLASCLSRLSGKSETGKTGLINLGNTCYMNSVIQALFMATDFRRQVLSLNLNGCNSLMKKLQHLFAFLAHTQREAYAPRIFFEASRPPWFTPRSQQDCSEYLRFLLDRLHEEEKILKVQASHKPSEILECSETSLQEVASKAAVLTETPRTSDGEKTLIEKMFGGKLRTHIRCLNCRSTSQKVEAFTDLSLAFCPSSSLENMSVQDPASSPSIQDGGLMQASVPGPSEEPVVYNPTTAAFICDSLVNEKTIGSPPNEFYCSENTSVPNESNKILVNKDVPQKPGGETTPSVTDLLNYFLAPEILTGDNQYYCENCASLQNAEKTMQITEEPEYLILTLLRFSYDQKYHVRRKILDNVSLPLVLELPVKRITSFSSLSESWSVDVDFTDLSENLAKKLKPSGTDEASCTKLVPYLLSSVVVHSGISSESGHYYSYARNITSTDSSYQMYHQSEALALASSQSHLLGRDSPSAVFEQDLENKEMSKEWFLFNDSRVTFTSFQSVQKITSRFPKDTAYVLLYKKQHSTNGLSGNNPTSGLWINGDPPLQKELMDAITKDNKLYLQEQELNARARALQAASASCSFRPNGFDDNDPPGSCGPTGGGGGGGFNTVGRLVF
In short: as §1

USP39 = biological target: T3, USP39 (UniProt Q53GS9)
T3 sequence (whole entry): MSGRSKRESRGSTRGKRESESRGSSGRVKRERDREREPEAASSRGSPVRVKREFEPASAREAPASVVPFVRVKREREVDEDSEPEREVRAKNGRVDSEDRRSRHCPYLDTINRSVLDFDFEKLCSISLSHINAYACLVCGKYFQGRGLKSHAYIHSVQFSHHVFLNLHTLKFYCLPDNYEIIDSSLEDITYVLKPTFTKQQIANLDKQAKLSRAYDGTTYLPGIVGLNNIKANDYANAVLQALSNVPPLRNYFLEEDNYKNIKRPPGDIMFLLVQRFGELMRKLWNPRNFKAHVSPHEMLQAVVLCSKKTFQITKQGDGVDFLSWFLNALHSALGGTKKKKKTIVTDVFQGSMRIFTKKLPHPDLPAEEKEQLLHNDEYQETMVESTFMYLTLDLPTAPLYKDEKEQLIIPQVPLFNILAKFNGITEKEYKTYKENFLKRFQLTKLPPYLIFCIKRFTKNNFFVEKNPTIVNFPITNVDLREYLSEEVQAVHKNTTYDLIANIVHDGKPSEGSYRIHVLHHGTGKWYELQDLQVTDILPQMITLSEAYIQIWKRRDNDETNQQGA
In short: as §1

USP4 = biological target: T4, USP4 (UniProt Q13107)
T4 sequence (whole entry): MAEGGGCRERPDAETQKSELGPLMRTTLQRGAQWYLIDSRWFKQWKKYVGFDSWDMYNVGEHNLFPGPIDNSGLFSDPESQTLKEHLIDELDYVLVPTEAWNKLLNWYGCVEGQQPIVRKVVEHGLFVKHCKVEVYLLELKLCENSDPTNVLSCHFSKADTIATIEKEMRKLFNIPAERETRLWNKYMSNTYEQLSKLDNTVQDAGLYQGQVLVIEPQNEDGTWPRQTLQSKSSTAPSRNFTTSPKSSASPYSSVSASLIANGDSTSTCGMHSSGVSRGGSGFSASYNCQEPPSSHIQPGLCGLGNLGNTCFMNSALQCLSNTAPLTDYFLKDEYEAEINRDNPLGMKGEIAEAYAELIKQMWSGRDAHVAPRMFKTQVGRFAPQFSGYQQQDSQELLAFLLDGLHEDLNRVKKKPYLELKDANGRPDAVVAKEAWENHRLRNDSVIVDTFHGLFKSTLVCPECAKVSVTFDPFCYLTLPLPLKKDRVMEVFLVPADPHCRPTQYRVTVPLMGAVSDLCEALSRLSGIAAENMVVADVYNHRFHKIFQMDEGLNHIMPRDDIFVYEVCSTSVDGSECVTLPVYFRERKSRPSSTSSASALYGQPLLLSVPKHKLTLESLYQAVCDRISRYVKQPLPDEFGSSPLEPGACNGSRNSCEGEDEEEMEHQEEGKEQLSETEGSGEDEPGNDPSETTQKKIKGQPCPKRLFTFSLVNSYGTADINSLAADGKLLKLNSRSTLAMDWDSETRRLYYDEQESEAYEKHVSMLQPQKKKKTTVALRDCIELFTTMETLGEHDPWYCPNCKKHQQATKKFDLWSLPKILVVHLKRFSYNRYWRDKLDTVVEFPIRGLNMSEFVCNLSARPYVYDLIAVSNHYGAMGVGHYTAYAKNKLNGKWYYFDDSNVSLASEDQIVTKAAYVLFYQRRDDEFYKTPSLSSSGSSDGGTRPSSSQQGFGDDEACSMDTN
In short: as §1

Measured: log2 ratio of Biotin-Ahx-Ub-VS probe labelling

Cl.O=C(CCl)NC1(c2ncccn2)CCC1
inactive: USP34 0.0452 | USP36 0.109 | USP38 0.0726 | USP39 0.133 | USP4 0.0299
